Screens from PubChem BioAssay.
ABHD5-PLIN5 inh: blocks binding of human ABHD5 to perilipin-5; hit rate 0.78% among 360,000; Split G. princeps luciferase complementation, luminescence, 4 h; inhibition, % at 4 µM;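 active means inhibition above the mean inhibition across every tested compound plus 3 SD, cut at about 22% in these data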
Granule exo inh: lytic granule exocytosis inhibition; inhibition, % at 10 µM; AID 651702; hit rate 0.66% among 360,000; TALL-104 LAMP-1 surface exposure, flow cytometry; cells stimulated with thapsigargin and PMA;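 active means inhibition above about 55%, limit read from the data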
NOD2 RIPK2 PPI: inhibitors of human NOD2-RIPK2 interaction | inhibition, % at 4.98 µM | hit rate 0.38% among 360,000 | AID 624267 | CHO BLA complementation NOD2-RIPK2, CCF4 ratio; in the data active means inhibition above about 21%
PRMT1 FP inh: inhibitors of human PRMT1. Q99873. recombinant PRMT1, activity-based probe fluorescence polarization. inhibition, % at 2.79 µM. hit rate 1.3% among 370,000. AID 652257;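 active means inhibition above about 21% made by adding two undisclosed values, limit read from the data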
TLR4-MyD88 BLA: blocks binding of human TLR4 to MyD88 | O00206+Q99836 | HeLa CL3-4 TLR4/MyD88 BLA complementation, FRET ratio | inhibition, % at 8.4 µM | hit rate 0.18% among 200,000 | AID 861; in the data active means inhibition above about 25%
TLR9-MyD88 inh: blocks human TLR9 binding to MyD88; Q9NR96+Q99836; CHO BLA complementation TLR9-MyD88, CCF4 FRET ratio; inhibition, % at 4.98 µM; hit rate 0.21% among 340,000;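 active means inhibition above the mean over all tested compounds plus 3 SD, cut at about 21% in these data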
Target sequence (Q99836 whole entry, looked up): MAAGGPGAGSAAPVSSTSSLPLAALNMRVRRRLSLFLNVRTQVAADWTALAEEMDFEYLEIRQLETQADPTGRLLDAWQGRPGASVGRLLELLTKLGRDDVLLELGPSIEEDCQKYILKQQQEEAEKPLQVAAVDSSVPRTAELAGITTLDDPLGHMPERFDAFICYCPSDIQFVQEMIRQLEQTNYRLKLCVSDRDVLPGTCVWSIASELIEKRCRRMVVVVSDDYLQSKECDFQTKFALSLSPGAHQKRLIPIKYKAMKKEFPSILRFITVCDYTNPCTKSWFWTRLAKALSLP
Target sequence (Q9NR96 whole entry, looked up): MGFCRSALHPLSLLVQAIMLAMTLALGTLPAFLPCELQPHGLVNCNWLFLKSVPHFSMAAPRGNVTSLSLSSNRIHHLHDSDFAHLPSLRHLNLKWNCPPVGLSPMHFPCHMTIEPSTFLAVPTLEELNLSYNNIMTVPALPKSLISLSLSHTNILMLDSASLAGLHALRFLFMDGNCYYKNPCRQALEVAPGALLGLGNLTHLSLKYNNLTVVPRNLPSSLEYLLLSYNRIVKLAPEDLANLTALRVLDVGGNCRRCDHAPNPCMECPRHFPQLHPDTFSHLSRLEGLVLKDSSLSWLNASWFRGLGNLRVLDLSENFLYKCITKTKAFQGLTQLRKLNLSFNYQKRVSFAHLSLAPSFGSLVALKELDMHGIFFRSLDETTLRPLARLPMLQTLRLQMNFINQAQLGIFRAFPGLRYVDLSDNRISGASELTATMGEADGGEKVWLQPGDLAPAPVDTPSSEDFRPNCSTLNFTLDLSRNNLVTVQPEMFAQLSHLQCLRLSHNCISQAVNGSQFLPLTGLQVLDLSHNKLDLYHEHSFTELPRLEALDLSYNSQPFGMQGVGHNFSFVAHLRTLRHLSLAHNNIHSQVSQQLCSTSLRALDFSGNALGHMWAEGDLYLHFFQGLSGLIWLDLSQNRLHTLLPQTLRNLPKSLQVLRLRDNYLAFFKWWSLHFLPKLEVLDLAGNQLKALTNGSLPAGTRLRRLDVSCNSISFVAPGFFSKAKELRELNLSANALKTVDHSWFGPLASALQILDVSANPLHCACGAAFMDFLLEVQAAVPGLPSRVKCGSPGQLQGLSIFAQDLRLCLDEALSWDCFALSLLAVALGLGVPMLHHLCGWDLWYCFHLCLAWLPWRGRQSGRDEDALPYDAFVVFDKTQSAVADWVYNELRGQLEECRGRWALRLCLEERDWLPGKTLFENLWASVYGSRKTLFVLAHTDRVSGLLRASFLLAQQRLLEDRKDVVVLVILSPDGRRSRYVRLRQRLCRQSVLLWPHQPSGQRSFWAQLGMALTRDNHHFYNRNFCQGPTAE
Granule exo CP1: blocks lytic granule exocytosis; shares compounds with Granule exo inh; TALL-104 cells, LAMP-1 externalization, flow cytometry; stimulated with PMA plus thapsigargin; inhibition, % at 10 µM; hit rate 11% among 1,500; in the data active means inhibition above about 60%
Numbers stand for hits; n = inactive; x = not tested or not shown; ! = not active in a repeat. Compounds with a hit are over-represented: about 2.6% of the library has one in this group of screens.

SMILES	ABHD5-PLIN5 inh	Granule exo inh	NOD2 RIPK2 PPI	PRMT1 FP inh	TLR4-MyD88 BLA	TLR9-MyD88 inh	Granule exo CP1
COc1ccc(NC(=O)COc2ccccc2C(=O)NCC(c2ccccc2)N(C)C)cc1Cl (stereo not given)	n	66	n	n	x	n	n
COc1ccc(N(CC(=O)Nc2cc(C)on2)S(=O)(=O)c2cc(C)ccc2C)cc1	n	57	n	n	n	n	n
CCN(CC)CCNC(=O)c1cc(-c2ccco2)nc2ccccc12	n	n	n	n	n	n	x
N#Cc1c(N)n[nH]c1-c1cc2c([nH]1)CCCC2	n	n	n	n	n	n	x
CCN(c1ccccc1)S(=O)(=O)c1ccc(OC)c(NC(=O)CNCCc2ccccc2)c1	n	85	n	n	n	n	n
Nc1[nH]c(C(=O)c2ccccc2)c(-c2cccc3ccccc23)c1C(=O)NCc1ccc(F)c(F)c1	x	x	x	n	x	x	x
CC(C)(C)NC(=O)C(c1ccc(-c2ccccc2)cc1)n1c(=O)c(-c2ccccc2)nc2ccccc21 (stereo not given)	n	n	n	n	x	x	x
Cc1cc(N/N=C/c2ccc(F)cc2)nc(NCc2ccccc2)n1	n	n	n	n	x	x	x
CC(=O)N1CCN(S(=O)(=O)c2ccc3c(c2)oc(=O)n3C)CC1	x	x	x	n	x	x	x
Cc1ccc(S(=O)(=O)CC(N)=O)cc1	n	n	n	n	n	n	x
CCOc1ccccc1CNC(c1ccccc1)c1ccccc1	n	59	n	n	x	n	n
COCCNC(=O)Nc1ccc2nc(-c3cccs3)c(-c3cccs3)nc2c1	n	n	n	n	n	n	x
Cc1ccc(S(=O)(=O)NCCC(=O)OCc2ccc([N+](=O)[O-])cc2)cc1C	n	n	n	n	x	n	x
CCN1CCN(Cc2ccc(NC(=O)c3ccc(C)c(NC(=O)C[C@@H]4NC(=O)[C@H](Cc5ccccc5)NC4=O)c3)cc2C(F)(F)F)CC1	n	76!	n	n	x	n	n
COc1ccc2[nH]c3c(C)c4ccncc4c(C)c3c2c1	n	70	n	n	x	n	n
Cc1[nH]c2ccccc2c1/C=C/c1nc2ccccc2c(=O)[nH]1	n	58	n	n	x	n	n
O=C(OCc1cn(Cc2ccccc2F)nn1)N1CCOCC1	x	x	x	n	x	x	x
CCc1nnc(NC(=O)[C@@H](NS(=O)(=O)c2ccc3c(c2)OCCO3)C(C)C)s1	n	58	n	n	x	n	n
Cc1c2ccncc2cc2c1[nH]c1ccccc12	n	n	n	n	x	n	x
CCN(CC)S(=O)(=O)c1ccc(-c2csc(C)n2)cc1	n	n	n	n	n	n	x
CCC1=C2CC[C@H]3C(=O)N(C)C(=O)[C@H]3[C@H]2[C@@]2(Cc3ccccc3)C(=NCC(=O)OC)OC(=O)N2C1=O	n	84	n	n	x	n	n
COc1ccc(-c2cc(C(=O)N/N=C/c3cc(OC)c(OC)cc3OC)c3ccccc3n2)cc1	n	n	n	n	x	x	x
CC(C)C[C@@H]1COc2cc(F)ccc2S(=O)(=O)N1C	x	x	x	n	x	x	x
CC(C)C[C@H]1COc2ccc(Cl)cc2S(=O)(=O)N1	x	x	x	n	x	x	x
CC1CCN(C(=O)Cn2nnc(-c3ccccc3)n2)CC1	n	58	n	n	x	n	n
SMILES	ABHD5-PLIN5 inh	Granule exo inh	NOD2 RIPK2 PPI	PRMT1 FP inh	TLR4-MyD88 BLA	TLR9-MyD88 inh	Granule exo CP1
COC(=O)[C@]12CCCCC=C1N(Cc1cccc3ccccc13)C(=O)[C@H](CC(=O)NCc1cccs1)C2	n	n	n	n	x	x	x
Cc1ccc(CNC(=O)c2ccc(N(C)S(=O)(=O)c3ccccc3)cc2)cc1	n	67	n	n	x	n	n
COc1ccc(Cc2nnc(NC(=O)C3CCN(C(=O)c4ccco4)CC3)s2)cc1	n	57	n	n	x	n	n
COc1ccc(N(CC(=O)NC(C)c2ccccc2)S(=O)(=O)c2ccc(C)cc2)cc1 (stereo not given)	n	87	n	n	x	n	n
Cc1ccc(-c2nnc(CSc3nnc(COc4ccccc4)n3-c3ccc(C)cc3)o2)cc1	n	76	n	n	n	n	n
CCNC(=O)C1(C)CCCN(CCOc2ccc(Cl)cc2)C1 (stereo not given)	n	n	n	x	x	x	x
COc1cc(O)c(C(CC(=O)N2CCCC(C)C2)c2cc(OC)c(OC)c(OC)c2)c(OC)c1 (stereo not given)	n	58	n	n	x	n	n
Cc1ccc(-c2nnc(-c3ccc(NC(=O)c4ccco4)cc3)o2)cc1	n	88	n	n	n	n	n
COc1ccc(CNCCC(c2ccc(OC(C)C)cc2)C(C)C)cc1OC (stereo not given)	n	n	n	n	n	n	x
CCOc1ccccc1CNC(=O)CCn1ccc2cc(S(=O)(=O)N3CCCCC3)ccc21	n	62	n	n	x	n	n
C[C@@H]1CCCN1c1cccc2c1S(=O)(=O)N1CC[C@H](C1)O2	x	x	x	n	x	x	x
NC(=N\N=Cc1ccccc1)/C(N)=N/N=Cc1ccccc1	n	n	n	n	x	x	x
COc1cc(/C=C/c2sc3ccccc3[n+]2CCCS(=O)(=O)[O-])ccc1O	n	n	n	n	n	n	x
COC(=O)[C@@]12CCCCC=C1N(CCc1ccc(Cl)cc1)C(=O)[C@H]2CC(=O)NCC12CC3CC(CC(C3)C1)C2	x	x	x	n	x	x	x
O=C(O)c1ccc(/C=C(\c2nc3ccccc3[nH]2)c2nc3ccccc3s2)cc1	n	n	n	n	x	n	x
COc1ccccc1N(CC(=O)NCCSCc1ccccc1)S(=O)(=O)c1ccc(C)cc1	n	90	n	n	x	n	n
CCC(C)(C)n1nnnc1CN(Cc1ccc(Cl)cc1)Cc1ccco1	n	n	n	n	n	n	x
